Experimental data taken from PubChem BioAssay AID686978 (National Center for Advancing Translational Sciences (NCATS), 2013).
Values joined by “and” are separate entries in the source; they are usually repeats but may differ in a detail not shown here. Equal entries are not always repeated. Hit rate of the full screen: of about 420,000 compounds, about 64,000 (15%) were called active. Inconclusive results (about 27%) are left out. Calls come from the whole dose curve; as a rule, active = well fitted inhibition curve with a large enough effect; inconclusive = small, poorly fitted or top-dose-only effect; inactive = flat fitted curve, though single readings scatter. These entries were drawn from the full list. Entries that show only a call come without a potency.

Experiment: qHTS for Inhibitors of human tyrosyl-DNA phosphodiesterase 1 (TDP1): qHTS in cells in absence of CPT; note: nearly all actives have a fitted effect of over 55% in size
Settings: DT40 Tdp1-/- hTDP1 cells, no CPT, ATP luminescence, 48 h; activity change, negative = growth inhibition: at 46.2 µM (top of the series)
In short: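 Cells were dispensed at 400 per well, compounds added by pin tool, plates incubated ≥48 hr at 37 °C, then CellTiter-Glo added for 30 min at room temperature before luminescence reading. Line: DT40 Tdp1-/- complemented with hTDP1; camptothecin omitted.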
Potency is the fitted concentration of half-maximal effect.

| SMILES | Potency |
| --- | --- |
| COc1cc2c(cc1OC)C(C(=O)Nc1cc(C)c(OC)c(C)c1)CC(=O)N2 (stereo unspecified) | inactive |
| Cc1cccc(C)c1NC(=O)COC(=O)c1ccccc1O | inactive |
| Cc1nc2c(OCc3cccc(Cl)c3)cccn2c1N(C)CC1CC1 | 20.6 µM (active) |
| COc1ccc(C2/C(=C(/O)c3ccccc3)C(=O)C(=O)N2c2ncccn2)cc1OC (stereo unspecified) | inactive |
| COC(=O)C1=NN(c2ccccc2)C2C(=O)N(c3ccccc3OC)C(=O)C12 (stereo unspecified) | inactive |
| Cc1ccc(S(=O)(=O)Nc2nc3ccccc3s2)cc1[N+](=O)[O-] | inactive |
| Nc1nc(SCC(=O)NCCN2CCOCC2)nc2sc3c(c12)CCC3 | inactive |
| COC(=O)Nc1nc2ccc(Sc3ccccc3)cc2[nH]1 | 517 nM (active) and 286 nM (active) |
| Cc1cccc(NC(c2cccc(F)c2)c2ccc3ccc(C)nc3c2O)n1 (stereo unspecified) | 5.8 µM (active) |
| Cc1cccc(C)c1NC(=O)CCS(=O)(=O)c1cccc2nsnc12 | inactive |
| CCOc1ccc(NC(=O)C2CCCN(C(=O)Nc3ccccc3)C2)cc1 (stereo unspecified) | inactive |
| COc1ccc(CCNC(=O)c2cc3cccc4c3n2CC(C)S4)c(OC)c1OC (stereo unspecified) | 11.6 µM (active) |
| O=C(COC(=O)CCc1c[nH]c(=O)[nH]1)Nc1ccccc1Cl | inactive |
| CCc1nc2ccc(C(=O)Nc3cccc(OC)c3)cn2c1N(CCC(C)C)CCN(C)C | inactive |
| O=C(CN1CCN(C(=O)c2ccco2)CC1)Nc1ccc(Cl)c(C(F)(F)F)c1 | 16.4 µM (active) |
| CSCC[C@H](NC(=O)N1CCn2c1nc1ccccc12)C(=O)NCc1ccc2c(c1)OCO2 | inactive |
| O=C(Nc1cccc([N+](=O)[O-])c1)Nn1cnnc1 | inactive |
| CCC(CC)C(=O)Nc1cccc(C(=O)N2CCCC2)c1 | inactive |
| COc1ccc(CCNC(=O)COC(=O)Cc2cc(OC)c(OC)c(OC)c2)cc1 | inactive |
| Cc1c(NC(=S)Nc2ccccc2)c(=O)n(-c2ccccc2)n1C | inactive |
| Cc1cc(C)cc(N(CCC#N)C(=O)CN2C(=O)NC3(CCCC3)C2=O)c1 | inactive |
| CN1C(=O)/C(=C/c2ccco2)SC1=Nc1cccc(C(=O)O)c1 | inactive |

| SMILES | Potency |
| --- | --- |
| COC(=O)[C@]1(S(=O)(=O)c2ccccc2)C[C@@H]2ON=C(c3ccc(OC)cc3)[C@@H]2C1 | inactive |
| CNc1cnc(-c2cc(OC)c(OC)c(OC)c2)cn1 | inactive |
| Cc1cnc(CNc2ncncc2-c2ccccc2Cl)cn1 | inactive |
| COc1ccc(S(=O)(=O)N2CCCCCC2)cc1NC(=O)Cc1ccc(OC)c(OC)c1 | inactive |
| O=C(COC(=O)c1ccc(F)cc1F)Nc1ncccn1 | inactive |
| Cc1ccc(NS(=O)(=O)c2c(C)[nH]c(=O)[nH]c2=O)cc1C | inactive |
| CCCNC(=O)N1CCC(c2ccc3c(c2)OCO3)CC1 | inactive |
| O=S(=O)(c1ccc(F)cc1)n1ccc(-c2cnc(-c3ccccc3)s2)n1 | inactive |
| C=CCC[C@@H](Cc1ccc(F)cc1)C(=O)OC[C@H](Cc1c[nH]c2ccccc12)NC(=O)[C@@H](CC=C)CC(=O)N(CCO)Cc1ccccc1 | 16.4 µM (active) |
| CN1C(=O)C(CC(N)=O)N(NC(=O)c2ccc(Cl)cc2)C1=S (stereo unspecified) | inactive |
| O=C(Nc1ccc(F)cc1)Nc1nnc([C@H]2C[C@H](O)[C@@H](CO)O2)s1 | inactive |
| COC(=O)c1cc(=O)n(-c2c(Cl)cc(C(F)(F)F)cc2Cl)[nH]1 | inactive |
| CCN(CC)C(CNC(=O)CSc1nnnn1-c1cccc(F)c1)c1ccco1 (stereo unspecified) | inactive |
| CCNC(=S)N1CCN(C(=O)c2ccco2)CC1 | inactive |
| Cn1c(CCN2CCCCCC2)nc2cc(NC(=O)Nc3ccccc3)ccc21 | 23.1 µM (active) |
| Cc1ccc(NC(=O)C/C(N)=N/O)cc1Cl | inactive |
| Cc1cc([N+](=O)[O-])ccc1NC(=O)C1CCCO1 (stereo unspecified) | inactive |
| CC(=O)NS(=O)(=O)c1ccc(N/C(N)=N/c2nc(C)cc(C)n2)cc1 | inactive |
| Cc1c(N=Nc2ccc(N(C)C)cc2)c(=O)n(-c2ccccc2)n1C | inactive |
| O=C(CN1C(=O)NC2(CCCCCC2)C1=O)NC1CC1 | inactive |
| Cc1ccc(S(=O)(=O)NCCC(c2ccccc2)c2ccccc2)cc1C(=O)O | inactive |
| O=C(NCc1ccco1)c1cccc(-c2ccc3nncn3c2)c1 | inactive |

| SMILES | Potency |
| --- | --- |
| Cc1ccc(CC2S/C(=C(/C#N)C(=O)N3CCOCC3)N(c3ccccc3)C2=O)cc1 (stereo unspecified) | inactive |
| Cc1ccc(SCCC(=O)OCC(=O)Nc2ncc(Cl)cc2Cl)cc1 | inactive |
| c1ccc(-c2c[nH]c(-c3ccccc3)c2)cc1 | inactive |
| OCC(CO)(CO)NCc1ccc(-c2ccccc2)cc1 | inactive |
| CC(NC(=O)CNC(=O)Cc1cccc2ccccc12)c1ccc(S(N)(=O)=O)cc1 (stereo unspecified) | inactive |
| Cn1c(=O)c2cc(NC(=O)NCCc3cccs3)ccc2n1Cc1cccc(C(F)(F)F)c1 | 23.1 µM (active) |
| CCOC(=O)c1c(S(=O)(=O)NCC(=O)Nc2ccc(C)cc2)c(C)n(C)c1C | inactive |
| CC(C)(C)n1nc2c(c1NC(=O)c1ccc(S(=O)(=O)N3CCCC3)cc1)CS(=O)C2 (stereo unspecified) | inactive |
| CCn1cc(C(=O)N2CCN(c3cc(C)ccc3C)CC2)c(=O)c2cc(S(=O)(=O)N(C)C3CCCCC3)ccc21 | 18.4 µM (active) |
| C[C@H](NC(=O)OC(C)(C)C)c1nnc(SCC(N)=O)o1 | inactive |
| Cc1nc(NCCN)c(C#N)c2c1COC(C)(C)C2 | inactive |
| O/N=C(\c1ccc2c(c1)OCCO2)C1CCCCC1 | inactive |
| Oc1cccc2ccc(/C=C/c3ccc(Br)s3)nc12 | 0.082 µM (active) |
| CNC(=O)c1ccc(NC(=O)c2cccc(C(F)(F)F)c2)cc1 | inactive |
| COC(=O)CC1Oc2ccccc2-n2cc(-c3ccccc3)nc21 (stereo unspecified) | 20.6 µM (active) |
| COCCN(CC(=O)Nc1ccccc1C)S(=O)(=O)c1ccc(S(=O)(=O)N2CCCC2)cc1 | inactive |
| CCOC(=O)/C(=C\c1ccc([N+](=O)[O-])cc1)C(=O)c1cc(C(C)=O)c(Nc2ccccc2)s1 | 0.731 µM (active) |
| CCc1cccc2c3c([nH]c12)C(CC)(CC(=O)O)OCC3 (stereo unspecified) | inactive |
| Cc1nn(Cc2ccccc2)c(C)c1C(=O)N1CCN(CC(=O)Nc2ccccc2Cl)CC1 | 23.1 µM (active) |
| CCCCn1c(N)c(N(CC(C)C)C(=O)c2cccc(S(=O)(=O)N3CC(C)OC(C)C3)c2)c(=O)[nH]c1=O (stereo unspecified) | inactive |
| COc1ccc(CCNC(=O)c2ccc3c(c2)nc(C)n3-c2ccc(Br)cc2)cc1OC | 20.6 µM (active) |
| N#Cc1ccc(-c2cccs2)nc1SCc1ccc(Br)cc1 | inactive |

| SMILES | Potency |
| --- | --- |
| O=C(OCC(=O)N1CCOCC1)c1ccc(N2CCOCC2)c([N+](=O)[O-])c1 | inactive |
| CCOC(=O)CNC(=O)CSc1ccc2nnc(-c3cccnc3)n2n1 | inactive |
| OC(c1nc2ccccc2[nH]1)C(O)C(O)C(O)c1nc2ccccc2[nH]1 (stereo unspecified) | inactive |
| Cc1ccc(N2C(=O)C3C4C=CC(CC4)C3C2=O)cc1Cl (stereo unspecified) | inactive |
| CC(C)(C)Oc1ncc(Br)c(OC(C)(C)C)n1 | inactive |
| COc1ccc(-c2noc(CNC(=O)C(C)Oc3ccccc3)n2)cc1 (stereo unspecified) | inactive |
| COc1nc(N(C)C)nc(N2CC(=O)N(CCNS(=O)(=O)c3ccc(C)cc3)C2=N)n1 | inactive |
| O=C(CN1CCN(S(=O)(=O)c2ccc(Cl)s2)CC1)NCc1ccc(Cl)cc1 | inactive |
| CSc1ncc(C(=O)NCCCc2ccccc2)c(C)n1 | inactive |
| CN(Cc1ccc(F)cc1)C(=O)CN1C(=O)c2ccccc2S1(=O)=O | inactive |
| CCOC(=O)c1nnn(-c2nonc2-n2cccc2)c1CN1CCOCC1 | inactive |
| CC(C)n1c(=O)[nH]c2cc(C(=O)Nc3ccccc3)ccc21 | inactive |
| Oc1ccc2ccccc2c1C=Nc1ccccc1 | inactive |
| Cc1ccc(N(C)C(=O)C2CCN(S(=O)(=O)c3ccc4c(c3)CCCN4C(=O)C3CCC3)CC2)cc1 | 16.4 µM (active) |
| CCn1c(SCC(=O)Nc2cc(C)ccc2C)nnc1-c1cnccn1 | inactive |
| Cc1cc(-c2ccc(C)c(S(=O)(=O)NCCCN(Cc3ccccc3)C(C)C)c2)on1 | 13 µM (active) |
| N#C/C(=C\c1cccc(F)c1)c1nc(-c2cc3c(ccc4ccccc43)oc2=O)cs1 | inactive |
| Cc1ccc(S(=O)(=O)N(C)c2ccc(OCC(=O)OCC(=O)N(CC#N)c3ccccc3)cc2)cc1 | inactive |
| COc1ccc2cc(C(=O)NCC3CCCO3)[nH]c2c1 (stereo unspecified) | inactive |
| Cc1ccc(S(=O)(=O)/N=S(\C)C(C)C)cc1 (stereo unspecified) | inactive |
| NC(=O)c1ccsc1NC(=O)c1ccco1 | inactive |
| Cc1ccc(/C(N)=N/OC(=O)COc2ccc(Cl)c(C)c2)cc1 | inactive |

| SMILES | Potency |
| --- | --- |
| O=C(NNC1=NCCC1)c1cccc(S(=O)(=O)N2CCCCC2)c1 | inactive |
| Cc1cc(C)cc(OCC(=O)OCC(=O)NC2CCCC2)c1 | inactive |
| CCCCc1cc(=O)oc2cc(C)cc(OCc3nn[nH]n3)c12 | inactive |
| Cc1ccsc1C1C(C#N)=C(N)OC2=C1C(=O)CC(C)C2 (stereo unspecified) | inactive |
| O=C(CCc1ccccc1)NCc1ccc2c(c1)CCN2C(=O)c1ccccc1 | 20.6 µM (active) |
| O=C(Nc1nnc(SCc2ccc(Cl)cc2Cl)s1)C1COc2ccccc2O1 (stereo unspecified) | inactive |
| CCCCNC(=O)OC1CC2CC1[C@H]1CCCCN1C2=O (stereo partly specified) | inactive |
| CC1(C)Oc2ccc3ccc(=O)oc3c2/C(=N/O)C1=O | inactive |
| CC1CN(C(=O)CN2C(=O)NC(C)(c3ccccc3)C2=O)CC(C)O1 (stereo unspecified) | inactive |
| CCC(Oc1ccccc1)C(=O)NCc1cccnc1 (stereo unspecified) | inactive |
| CC(=O)c1ccc(S(=O)(=O)Nc2ccc(-c3ccc4nncn4n3)cc2)cc1 | inactive |
| C/C=N/NC(=O)CCCC(=O)N/N=C/C | inactive |
| Cc1csc(SCC(=O)Nc2ccc(C)c(S(=O)(=O)N(C)C)c2)n1 | 18.4 µM (active) |
| O=c1cc(COc2cccc(C(F)(F)F)c2)nc2sc3c(n12)CCCC3 | inactive |
| CC1CCN(C(=O)Cn2cc(C(=O)c3ccco3)c3ccccc32)CC1 | inactive |
| Cc1cccc(NC(=O)/C=C/c2ccc3c(c2)OCO3)n1 | 18.4 µM (active) |
| CN1CCN(C(=O)C2C3C=CC(C3)C2C(=O)O)CC1 (stereo unspecified) | inactive |
| N#Cc1ccc(-c2ccc3nccn3c2)cc1 | inactive |
